The list is not random: actives were taken first. Their share in the collection is about 19%.
HT1080NT lethal: qHTS for induction of synthetic lethality in tumor cells producing 2HG: qHTS for the HT-1080-NT fibrosarcoma cell line; HT-1080-NT fibrosarcoma viability, CellTiter-Glo ATP luminescence, 48 h; Potency, µM (highest dose often 46.1 µM), for inactives: top-dose activity, negative = less viability, usual class: cytotoxic; actives 1.6% (n = 360,000); AID 686970, 2013;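 also: NT is the 2HG producing partner of a matched IDH1 knockdown line; 0% = DMSO-treated cells and -100% = media-only wells without cells; nearly all actives have a fitted effect of over 55% in size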
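Viability of the 2HG-overproducing fibrosarcoma line after 48 hours of compound exposure at 37 degrees C was determined by luminescence with CellTiter-Glo, and concentration-effect curves were then fitted and categorized.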
KB-3-1 cytotox: qHTS assay for MDR1-selective chemotherapeutics: Primary screen using the parental adenocarcinoma cell KB-3-1 | KB-3-1 viability, CellTiter-Glo ATP luminescence, 72 h | actives 1.4% (n = 400,000) | Potency, µM (titrated, usually from 46.1 µM), hits mostly cytotoxic; also: nearly all actives have a fitted effect of over 60% in size
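KB-3-1 cells, DMEM (no phenol red) + 10% FBS; compound by pin transfer, 72 h, 37 °C. Readout: CellTiter-Glo luminescence after 10 min. Data normalized, curve-fitted.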
TDP1 cell CPT: qHTS for Inhibitors of human tyrosyl-DNA phosphodiesterase 1 (TDP1): qHTS in cells in presence of CPT; chicken DT40 Tdp1-/-;hTDP1 cells + 20 nM CPT, ATP luminescence, 48 h; Potency, µM (highest dose often 46.2 µM), without a hit: top-dose activity change, negative = growth inhibition, hits mostly inhibitors; actives 12% (n = 420,000); AID 686979, 2013; also: nearly all actives have a fitted effect of over 55% in size
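Cell growth measured by CellTiter-Glo luminescence after a minimum 48 h, 37 C compound exposure with 20 nM CPT in Tdp1-knockout DT40 cells stably expressing hTDP1, seeded 400/well; qHTS titration format.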
HT1080 IDH1KD tx: qHTS for induction of synthetic lethality in tumor cells producing 2HG: qHTS for the HT-1080-IDH1KD cell line. HT-1080 IDH1 knockdown viability, ATP luminescence, 48 h. Potency, µM (doses to about 46.1 µM), for inactives: top-dose activity, negative = toxicity, actives largely listed as cytotoxic. actives 2% (n = 360,000);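 also: 0% = DMSO wells and -100% = cell-free medium wells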
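Viability of IDH1-knockdown HT-1080 fibrosarcoma cells was assessed by CellTiter-Glo after 48 h at 37 °C with titrated compound; concentration-effect curves were classified by fit quality and response size.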
KB-V1 cytotox: qHTS assay for MDR1-selective chemotherapeutics: Primary screen using the drug-selected MDR subline cells KB-V1; KB-V1 MDR cells viability, CellTiter-Glo, 72 h; Potency, µM (doses to about 46.1 µM), usual class: cytotoxic; actives 3.4% (n = 400,000); AID 1347076, 2019; also: nearly all actives have a fitted effect of over 60% in size
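Compound-treated KB-V1 multidrug-resistant cells, 72 h, 37 degrees C; viability by CellTiter-Glo. Fitted qHTS curves give the values.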
TDP1 cell noCPT: qHTS for Inhibitors of human tyrosyl-DNA phosphodiesterase 1 (TDP1): qHTS in cells in absence of CPT; DT40 Tdp1-/- hTDP1 cells, no CPT, ATP luminescence, 48 h; Potency, µM (titrated, usually from 46.2 µM), for inactives: top-dose activity change, negative = growth inhibition, hits mostly inhibitors; actives 15% (n = 420,000); also: nearly all actives have a fitted effect of over 55% in size
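Growth kinetics read by CellTiter-Glo luminescence after ≥48 hr at 37 °C. Cells: DT40 Tdp1-/- stably carrying human TDP1, 400 per well, compound exposure in the absence of CPT (DMSO vehicle).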
* hit, by the source's call; i = inactive; ? = inconclusive; . = not tested or not shown; [ ] = dose if it differs, or a comment. Calls follow the shape of the dose curve; as a rule, active = well fitted curve in the direction sought with a large enough effect; inconclusive = small, poorly fitted or top-dose-only effect, or another doubt; inactive = no such curve, though single readings can be large; an effect the other way counts as inactive or inconclusive. Unless noted, % is scaled to controls: 0 for no effect and ±100 for the full control effect; potency is read from the fitted curve at half-maximal effect.

SMILES | HT1080NT lethal | KB-3-1 cytotox | TDP1 cell CPT | HT1080 IDH1KD tx | KB-V1 cytotox | TDP1 cell noCPT
CCOc1ccc(CCNC(=O)c2ccc3c(c2)c(C)c(C)n3Cc2ccccc2)cc1OCC | . | i | 16.4µM* | . | ? | 13µM*
Cc1ccc(S(=O)(=O)N(C)C)cc1NC(=S)NC(C)CCCC(C)C (configuration not stated) | ? | ? | 25.9µM* | ? | ? | ?
COC(=O)c1ccc2c(c1O)C(=O)c1ccccc1C2=O | ? | ? | 23.1µM* | ? | ? | 20.6µM*
Cc1c(NC(=O)c2cc(-c3cccs3)nc3ccccc23)c(=O)n(-c2ccccc2)n1C | -16.4% | i | ? | -27.2% | i | 20.6µM*
CCOC(=O)c1c(C)nc2c(c1-c1cc(OC)ccc1OC)C(=O)CC(C)(C)C2 | -0.2% | i | -20.6% | -0.1% | ? | -4.8%
COc1cc(NC(=O)c2cc(-c3ccccc3)nc3c2cnn3C(C)C)cc(OC)c1OC | 0.3% | ? | 13µM* | 0.2% | ? | 5.8µM*
Cc1ccc2c(=O)cc(C(=O)Nc3ccc(S(=O)(=O)N(C)Cc4ccccc4)cc3)oc2c1 | . | i | ? | . | i | ?
O=C(Cc1cccs1)N(CC1CCCO1)C1(C(=O)NC2CCCC2)CCCCC1 (configuration not stated) | -2.7% | i | ? | 4.6% | ? | 16.4µM*
C=CC[C@@H](CC(=O)N[C@@H](CO)Cc1ccccc1)C(=O)N[C@H](COC(=O)[C@@H](CC=C)CC(=O)OC(C)(C)C)Cc1c[nH]c2ccccc12 | ? | i | 16.4µM* | ? | i | 3.66µM*
O=c1oc2ccc3ccccc3c2cc1-c1nnc(Nc2cccc(C(F)(F)F)c2)s1 | . | i | -14.0% | . | i | -4.2%
CC(C)Oc1ccc(CN=C(N)N=C(N)N)cc1Cl | ? | ? | ? | ? | i | 13µM*
COc1cccc(CNC(=O)Cn2nc(C)n3c(cc4cc(C)ccc43)c2=O)c1OC | . | . | -11.7% | . | . | -5.9%
O=C(c1ccc2[nH]ccc2c1)N1CCOc2ccc(CN3CCN(c4ccccn4)CC3)cc2C1 | . | . | -4.0%[9.04 µM] | . | . | ?
Oc1c(Br)cc(Br)cc1/C=N/NC(=S)N[C@H]1CC2C=CC1C2 (some centres not stated) | ? | ? | ? | 20.6µM* | ? | ?
O=C(Nc1ccccc1N1CCN(C(=O)c2ccccc2)CC1)c1ccc(Br)o1 | -9.5% | ? | ? | -3.9% | ? | 20.6µM*
O=C(CCN1CCN(c2ccccc2F)CC1)Nc1ccc(F)cc1 | 5.1% | i | -28.6% | -0.4% | i | ?
COc1ccc(N2CCN(C(=O)c3cc(C)oc3C)CC2)cc1 | 21.0% | i | -13.2% | 9.8% | i | -13.6%
COc1ccccc1N1CCN(C(=O)c2cc3c(s2)CCC3)CC1 | -4.0% | i | ? | 1.9% | i | 29.1µM*
Cc1ccn2c(c1)nc(=O)c1cc(S(=O)(=O)N3CCCCC3)c(Cl)cc12 | . | i | . | . | i | .
C=CCN1CC[C@@H](O)C(=C)S1(=O)=O | . | i | -10.2% | . | i | -14.0%
O=C(Nc1nc2ccc(Cl)cc2s1)c1ccco1 | ? | i | -19.9% | ? | i | ?
COc1cc2nc(N3CCCC(O)C3)c(CNCc3ccccc3F)cc2c(OC)c1OC (configuration not stated) | . | . | -1.0%[9.04 µM] | . | . | -25.9%
CCc1ccccc1NC(=O)CSCc1cnn(-c2ccccc2)c1-n1cccc1 | . | i | ? | . | i | ?
O=C(NCCCC(NC(=O)OCc1ccccc1)C(=O)O)OCc1ccccc1 (configuration not stated) | 1.0% | i | -3.3% | -0.4% | i | 14.7%
CC1CCN(C(=O)CCC(=O)Nc2ccc([N+](=O)[O-])cc2)CC1 | -19.8% | i | -2.8% | ? | ? | -11.9%
SMILES | HT1080NT lethal | KB-3-1 cytotox | TDP1 cell CPT | HT1080 IDH1KD tx | KB-V1 cytotox | TDP1 cell noCPT
COc1ccc(CNC(=O)Cn2cccc2C(=O)c2ccccc2C)cc1 | 14.7% | i | ? | 0.0% | i | -15.7%
CCC(C)(C)NC(=O)C1CCN(S(=O)(=O)c2ccc3c(c2)CCCN3C(C)=O)CC1 | . | i | 2.5% | . | i | -0.2%
c1ccc(-c2nc3c4ccccc4ccn3c2CN2CCOCC2)cc1 | -23.5% | i | 10.3µM* | -0.9% | ? | 18.4µM*
COCc1ccc(C(=O)N2CCCC(N3CCN(c4ccccc4C)CC3)C2)s1 (configuration not stated) | -5.8% | i | 14.6µM* | -1.0% | i | ?
Cc1ccc(C(=O)NCCC2=CCCCC2)cc1S(=O)(=O)N1CCCCC1 | ? | ? | ? | -14.9% | ? | ?
Cc1oc2c(c1C(=O)c1ccccc1)C(=O)C(=O)c1ccccc1-2 | 18.4µM* | ? | 1.16µM* | 18.4µM* | i | 1.84µM*
c1ccc(C2OCCN2c2ccccc2)cc1 (configuration not stated) | -1.5% | i | 4.2% | 0.5% | i | -1.8%

From PubChem BioAssay
